Shown are actives, neighbours in structure and some others; about 2.3% of the full set was active somewhere.
EBNA-1 inh = EBNA-1 DNA-binding inhibitors, primary screen, biochemical, fluorescence polarization. inhibition, % at 14.8 µM. 0.34% of 300,000 active. AID 1950, 2009; in the data active = inhibition above about 28%
MsrA inhibitor = bovine MsrA enzyme inhibitors, primary screen, biochemical, absorbance, HTS. AID 651718, 2012. 0.75% of 360,000 active. inhibition, % at 15.5 µM. Methionine sulfoxide reductase A (Bos taurus). purified bovine MsrA, absorbance read-out; in the data active = inhibition above about 4.5%;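 note: 0% = vehicle wells with enzyme and 100% = reference inhibitor wells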
PP1 counter = PP1-alpha phosphatase inhibitors, primary screen, counter-screen for PP5 inhibitor project, biochemical, fluorescence, OMFP substrate, single point; Serine/threonine-protein phosphatase PP1-alpha catalytic subunit (Homo sapiens), P62136; purified PP1alpha; inhibition, % at 6.7 µM; 0.9% of 320,000 active; AID 2235, 2010;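 active = inhibition above the mean inhibition of all tested compounds plus 3 SD, computed separately for each screening campaign, cut at about 15% in these data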
Target sequence (P62136 whole entry, looked up): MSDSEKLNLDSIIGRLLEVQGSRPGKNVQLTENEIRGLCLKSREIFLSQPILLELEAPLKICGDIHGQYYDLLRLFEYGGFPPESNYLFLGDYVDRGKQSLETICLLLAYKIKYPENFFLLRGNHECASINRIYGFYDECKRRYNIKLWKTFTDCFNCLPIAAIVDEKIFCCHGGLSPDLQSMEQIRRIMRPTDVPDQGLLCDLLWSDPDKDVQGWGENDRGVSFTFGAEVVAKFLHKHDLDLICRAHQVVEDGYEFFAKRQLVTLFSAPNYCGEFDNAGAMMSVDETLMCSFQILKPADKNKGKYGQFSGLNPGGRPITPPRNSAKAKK
PP5 inh = PP5 phosphatase inhibitors, primary screen, biochemical, fluorescence. Serine/threonine-protein phosphatase 5 (Homo sapiens), P53041. purified PP5c, OMFP substrate fluorescence. inhibition, % at 6.7 µM. 0.18% of 320,000 active;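 active = inhibition above the campaign's mean inhibition across all tested compounds plus 3 SD, cut at about 9.5% in these data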;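 note: 0% = DMSO only and 100% = 100 µM cantharidin control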
MsrA act = bovine MsrA enzyme activators, primary screen, biochemical, absorbance, HTS. 0.3% of 360,000 active. purified bovine MsrA, absorbance read-out. Methionine sulfoxide reductase A (Bos taurus). activation, % at 10.6 µM; in the data active = activation above about 7.5%;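 note: 0% = vehicle and 100% = reference activator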
ZTA counter = ZTA (EBV) inhibition in EBNA-1 counter-screen; P03206; ZTA-DNA binding, fluorescence polarization; inhibition, % at 11 µM; 0.15% of 320,000 active; AID 2234; in the data active = inhibition above about 33%
Target sequence (P03206 whole entry, looked up): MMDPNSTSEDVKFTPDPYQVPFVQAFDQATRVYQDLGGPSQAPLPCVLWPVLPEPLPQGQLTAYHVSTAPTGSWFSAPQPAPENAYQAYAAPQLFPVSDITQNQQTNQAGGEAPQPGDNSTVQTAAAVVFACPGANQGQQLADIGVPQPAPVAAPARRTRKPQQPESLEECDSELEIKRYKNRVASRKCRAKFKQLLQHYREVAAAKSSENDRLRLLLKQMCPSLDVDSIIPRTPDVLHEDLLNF
PP1 inh confirm = PP1 phosphatase inhibitors, confirmation, biochemical, fluorescence, OMFP substrate, triplicate. shares compounds with PP1 counter. purified PP1alpha. AID 2358, 2010. 52% of 1,900 active. inhibition, % at 6.7 µM;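 active = mean PP1 inhibition above a set limit taken from the earlier primary screen, cut at about 15% in these data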
PP5 counter = PP5 phosphatase inhibition by PP1 hits, confirmation, counter-screen for PP1 inhibitor project, biochemical, fluorescence, triplicate; AID 2360, 2010; shares compounds with PP1 counter; purified PP5c, OMFP fluorescence; 4% of 1,900 active; inhibition, % at 6.7 µM;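 active = mean PP5 inhibition over triplicate wells above about 9.5% taken from the earlier PP1 screen, limit read from the data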
An asterisk follows results filed as active.

Results for CC(=O)C1=C(O)C(=O)N(CCc2c[nH]c3ccccc23)C1c1ccc(C)cc1 (configuration not stated) ?
EBNA-1 inh: 3.0; MsrA inhibitor: 0.9; PP1 counter: 25.7*; PP5 inh: 3.7; MsrA act: -1.4; ZTA counter: -5.5; PP1 inh confirm: 23.1*; PP5 counter: -3.5

What do the screens show for `Clc1ccc(-c2ccc(C=Nc3ccc(N4CCOCC4)cc3)o2)cc1`?
EBNA-1 inh: 1.0; MsrA inhibitor: 4.2; PP1 counter: -0.9; PP5 inh: 1.0; MsrA act: -3.4; ZTA counter: 0.9

How did C#CCOCCOCCOCCNc1nc(N2CCN(C(=O)[C@H](Cc3ccc(O)cc3)n3cc([C@@H](N)C(C)CC)nn3)CC2)nc(N2CCN(C(=O)[C@H](Cc3cc4ccccc4[nH]3)n3cc([C@@H](N)CC(C)C)nn3)CC2)n1 (some centres not stated) do in these assays?
EBNA-1 inh: 3.0; MsrA inhibitor: 0.8; PP1 counter: 20.0*; PP5 inh: 2.5; ZTA counter: 8.9; PP1 inh confirm: -16.8; PP5 counter: -1.0

Results for COCCN1C(=O)Cc2c1nc(N)c1c(N)nc(N3CCN(c4ccc(F)cc4)CC3)c(C#N)c21 ?
EBNA-1 inh: 2.8; MsrA inhibitor: 0.8; PP1 counter: 19.0*; PP5 inh: 0.6; MsrA act: -6.1; ZTA counter: 4.2; PP1 inh confirm: 7.7; PP5 counter: 7.4

Results for O=C1CCCN1CCCN=c1c([N+](=O)[O-])nn(-c2ccc(Cl)cc2)n1O ?
MsrA inhibitor: 1.4; MsrA act: -2.1

Results for COc1ccc(OC)c(/C=C/c2ccc3cccc(O)c3n2)c1 ?
EBNA-1 inh: -10.3; MsrA inhibitor: 2.3; PP1 counter: 18.7*; PP5 inh: 4.0; MsrA act: -18.2; ZTA counter: -17.0; PP1 inh confirm: 18.3*; PP5 counter: -2.0

Results for O=C(O)CCN1C(=O)/C(=C\c2cccc(OCC(=O)Nc3ccc(Cl)cc3)c2)SC1=S ?
EBNA-1 inh: -5.1; MsrA inhibitor: 1.2; PP1 counter: 24.3*; PP5 inh: 5.4; MsrA act: -6.3; ZTA counter: 6.6; PP1 inh confirm: 7.3; PP5 counter: -2.9

What do the screens show for `COc1ccc(C(CC(=O)O)NC(=O)COc2cc(C)ccc2C)cc1OC` (configuration not stated)?
EBNA-1 inh: -24.6; MsrA inhibitor: 0.4; PP1 counter: 0.8; PP5 inh: 2.1; MsrA act: -7.6; ZTA counter: -8.7

Results for O=C(N/N=C/c1cc(Br)c(O)c(Br)c1)c1cccnc1 ?
EBNA-1 inh: 4.5; MsrA inhibitor: 4.3; PP1 counter: 2.7; PP5 inh: 2.2; MsrA act: -4.2; ZTA counter: 19.1

How did N#CC1=C(N)SC(N)=C(C#N)C1c1ccc(C(F)(F)F)cc1 do in these assays?
EBNA-1 inh: 0.7; PP1 counter: 39.2*; PP5 inh: 6.2; ZTA counter: 20.8; PP1 inh confirm: 3.6; PP5 counter: -4.9

What do the screens show for `COc1ccc(-c2csc(NC(=O)c3ccccc3C(=O)O)n2)cc1`?
EBNA-1 inh: -5.3; MsrA inhibitor: 0.6; PP1 counter: -2.7; PP5 inh: 2.1; MsrA act: -3.0; ZTA counter: -4.2

Results for O=C(O)c1ccc(Cl)c(NC(=S)NC(=O)c2ccccc2[N+](=O)[O-])c1 ?
EBNA-1 inh: 11.3; MsrA inhibitor: 0.3; PP1 counter: 18.0*; PP5 inh: -3.2; MsrA act: -1.7; ZTA counter: 1.3; PP1 inh confirm: -2.8; PP5 counter: -3.1

How did CC[n+]1c(/C=C/N(C)c2ccccc2)n(-c2ccccc2)c2ccc(-c3nc4ccccc4s3)cc21 do in these assays?
EBNA-1 inh: 15.1; PP1 counter: 36.1*; PP5 inh: 1.5; MsrA act: -8.4; ZTA counter: 42.0*; PP1 inh confirm: 7.7; PP5 counter: 0.2

How did COCCCNC(=O)CC1C[C@H](C(=O)N(C(C)C)C(C)C)[C@@]2(C)c3[nH]c4ccccc4c3CCN2C1=O (some centres not stated) do in these assays?
MsrA inhibitor: -0.5; MsrA act: -1.4

Results for CC(=O)c1cccc(NC(=O)NNC(=O)CCC(=O)Nc2ccc(C)c(C)c2)c1 ?
EBNA-1 inh: -10.3; MsrA inhibitor: -0.7; PP1 counter: -7.6; PP5 inh: -0.9; MsrA act: -3.3; ZTA counter: -3.7

What do the screens show for `CCN(CC)S(=O)(=O)c1ccc(N/N=C(\C)c2ccc3c(c2)OCO3)c([N+](=O)[O-])c1`?
EBNA-1 inh: -3.8; MsrA inhibitor: -0.9; PP1 counter: -0.4; PP5 inh: 2.8; MsrA act: -4.1; ZTA counter: -14.9

How did C[C@@H]1ON(C)[C@H]2C[C@H]3c4cc(-c5ccc6c(c5)OCO6)ccc4CCN3C[C@@H]12 do in these assays?
MsrA inhibitor: -0.9

What do the screens show for `CCOc1cc(/C=N/NC(=O)Cn2nc([N+](=O)[O-])cc2C)ccc1OCc1ccc(F)cc1`?
EBNA-1 inh: 10.5; MsrA inhibitor: 3.1; PP1 counter: 17.7*; PP5 inh: 0.5; MsrA act: -12.9; ZTA counter: 7.7; PP1 inh confirm: 16.6*; PP5 counter: -2.4

How did S=C(c1ccc2c(c1)OCO2)N1CCN(c2cccc(Cl)c2)CC1 do in these assays?
MsrA inhibitor: 0.3; MsrA act: -2.9

What do the screens show for `CC(=O)c1ccc(-n2c(C)c(C(C)=O)c3cc(O)ccc32)cc1`?
EBNA-1 inh: -14.1; MsrA inhibitor: 1.0; PP1 counter: -2.2; PP5 inh: 2.8; MsrA act: -3.3; ZTA counter: -10.3

Results for O=C(Cn1ncc2c3ccccc3n(Cc3ccc(Cl)cc3)c2c1=O)NCCCN1CCCC1=O ?
EBNA-1 inh: -10.5; MsrA inhibitor: 1.2; PP1 counter: 1.9; PP5 inh: 0.7; MsrA act: -4.3; ZTA counter: -0.9

What do the screens show for `COc1ccc(/C=C2\SC(=O)N(CCC(=O)Nc3ccccc3)C2=O)cc1OC`?
EBNA-1 inh: 17.3; MsrA inhibitor: 1.5; PP1 counter: -3.4; PP5 inh: 1.8; MsrA act: -4.1; ZTA counter: 7.3

What do the screens show for `Nc1nc(-c2ccccn2)nc(N)c1Cc1c(F)cccc1Cl`?
EBNA-1 inh: 1.2; MsrA inhibitor: -1.0; PP1 counter: 27.2*; PP5 inh: 1.2; MsrA act: -1.1; ZTA counter: -0.2; PP1 inh confirm: 46.8*; PP5 counter: -2.2

How did CCc1nnc(NS(=O)(=O)c2ccc(NC(=O)c3ccc(C#N)cc3)cc2)s1 do in these assays?
EBNA-1 inh: 1.0; MsrA inhibitor: -1.1; PP1 counter: -3.7; PP5 inh: 0.7; MsrA act: -2.6; ZTA counter: 12.1

How did COc1cc(/C=N/NC(=O)CNC(=O)c2ccc3c(c2)OCCO3)ccc1O do in these assays?
EBNA-1 inh: -0.6; MsrA inhibitor: 0.0; PP1 counter: 1.8; PP5 inh: 0.0; MsrA act: -1.5; ZTA counter: -6.3

Screens from PubChem.
